Screens deposited in PubChem by several laboratories.
In the library only some 1.6% were active in any assay of this set; here they are far more common.
VLA-4 inh: inhibition in a human VLA-4 binding assay; P13612; VLA-4 expressing cells, ligand binding flow cytometry; inhibition, % (about 7 µM as worked out from the volumes in the protocol); actives 0.2% (n = 330,000); in the data active means inhibition above about 50%
PKA-R1A activ: activates the PKA-R1A holoenzyme complex | P00514+P68181 | PKA-R1A dissociation, Cy5-IP20 fluorescence polarization; scaled: DMSO 0%, 113 µM cGMP 100% | activation, % at 11.4 µM | actives 0.083% (n = 340,000) | AID 504707;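 active means percent activation above the mean of all tested compounds plus 3 SD, cut at about 19% in these data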;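 further: higher means more PKAc released from R1A so a rise in polarization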
NRP1-CendR mod: alters CendR peptide binding to human NRP-1. O14786. FAM-RPARPAR peptide binding to NRP-1, fluorescence polarization. inhibition, % at 25 µM. actives 0.85% (n = 360,000);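 active means inhibition or corrected inhibition above about 18%, plus a signal ratio from 0.5 to 1.5, limit read from the data, passing the limit was not always enough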
ATG4B inhibitor: ATG4B (human) cysteine protease inhibition | actives 0.51% (n = 340,000) | Q9Y4P1 | inhibition, % at 8.33 µM | ATG4B cleavage of LC3-PLA2, NBD-HPC fluorescence, 1 h; in the data active means inhibition above about 40%
Target sequence (Q9Y4P1 whole entry, looked up): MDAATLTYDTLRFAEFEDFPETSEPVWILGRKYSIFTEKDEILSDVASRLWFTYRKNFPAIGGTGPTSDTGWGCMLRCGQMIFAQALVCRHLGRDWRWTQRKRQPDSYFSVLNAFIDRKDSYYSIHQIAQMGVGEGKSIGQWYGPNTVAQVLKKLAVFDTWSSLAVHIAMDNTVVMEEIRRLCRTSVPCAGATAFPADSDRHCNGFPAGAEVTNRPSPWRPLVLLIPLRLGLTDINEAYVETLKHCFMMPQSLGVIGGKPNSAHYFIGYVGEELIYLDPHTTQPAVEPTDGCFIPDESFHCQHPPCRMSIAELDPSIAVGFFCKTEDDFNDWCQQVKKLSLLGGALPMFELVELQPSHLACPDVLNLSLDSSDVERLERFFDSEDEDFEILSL
PKA-R2B activ: activates the human PKA-R2B holoenzyme complex; P22694+P31323; PKA-R2B holoenzyme dissociation, Cy5-IP20 fluorescence polarization; R2B truncated from residue 108, S112A mutant; 0% DMSO only, 100% 113 µM cGMP; activation, % at 11.4 µM; actives 0.079% (n = 340,000); AID 504700;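 active means activation above a cutoff set at the mean over all compounds plus 3 SD, cut at about 18% in these data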;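 further: higher means more holoenzyme dissociation and a rise in polarization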
The depositor's hits bear a star; / = not tested or not shown.

SMILES | VLA-4 inh | PKA-R1A activ | NRP1-CendR mod | ATG4B inhibitor | PKA-R2B activ
CCOc1ccc(Nc2ccc(N)c(S(=O)(=O)O)c2)cc1 | / | 7.2 | 39.5* | 18.3 | 2.4
CCOc1ccc(NC(=O)CN2CCN(CC(=O)Nc3ccc(Cl)c(C(F)(F)F)c3)CC2)cc1 | 20.7 | -9.5 | 21.2* | 1.0 | 0.7
CCC(C)NCC(=O)Nc1sc2c(c1C(N)=O)CCC2 (stereo not drawn) | 4.2 | -8.5 | -7.0 | -11.2 | -3.8
CCOC(=O)[C@]12CCCC=C1N(Cc1ccc(Cl)cc1Cl)C(=O)[C@H](CC(=O)NCCc1ccccc1OC)C2 | / | / | -10.5 | / | /
O=C(NCc1ccccc1)C1=C[C@@H](C2CC2)C[C@@H](OCc2ccc(CO)cc2)O1 | -7.7 | -4.7 | 21.2 | -4.5 | -9.1
CCCCN1CC(N2CCN(C(=O)c3ccco3)CC2)CS1(=O)=O (stereo not drawn) | / | / | 6.4 | / | /
CCOC(=O)c1ccc2ncc(C(=O)OCC)c(NCCN(C)C)c2c1 | -9.7 | 7.6 | 60.0* | -5.3 | 1.0
Cc1nn(-c2ccccc2)c(N)c1Sc1ccc([N+](=O)[O-])cc1 | -5.4 | -11.8 | 44.5* | -0.3 | -8.8
COc1cc2c(cc1OC)C(c1cc(Br)ccc1O)N(C(C)=O)CC2 (stereo not drawn) | 22.1 | -5.8 | 7.9 | -5.0 | -1.2
O=C(c1cc(Cl)ccc1F)N1CCCC(Nc2ccc3c(c2)OCCO3)C1 (stereo not drawn) | -3.3 | -12.0 | 16.9 | -1.4 | -1.6
CCCc1cc(=O)n2[nH]c(NCc3ccccc3F)nc2n1 | -6.7 | 2.2 | -1.1 | -5.4 | 10.5
CCN(CC(=O)NCc1cccs1)C(=O)COc1cccc(C(F)(F)F)c1 | 11.6 | -0.5 | -4.1 | -2.7 | -2.5
CCCCNC(=O)C1c2ccccc2OCC(=O)N1Cc1ccc2c(c1)OCO2 (stereo not drawn) | / | / | 19.3* | / | /
COc1ccc(CN2C(=O)CSCC2(C)C(=O)NCc2ccccc2)cc1 (stereo not drawn) | / | / | -1.2 | / | /
CCn1c(C)nnc1SCC(=O)NC1CCCCCC1 | 36.0 | -12.7 | 27.3* | -2.4 | 2.4
O=C(O)CN1C(=O)/C(=C\c2ccccc2OCc2ccc(Cl)cc2Cl)SC1=S | -32.5 | 2.0 | -112.7 | 37.1 | -0.8
O=C(NCc1ccccc1)C1=C[C@H](C2CCCCC2)C[C@H](OCc2ccc(CO)cc2)O1 | 24.6 | -0.5 | 18.5* | 8.7 | -4.0
Cc1ccc(NC(=O)COc2ccc3c(c2)OCO3)c(C)c1 | 0.5 | -1.6 | 15.9* | -17.7 | -3.1
COc1ccc(CN(C)C(=O)CNC(=O)c2sc3ccccc3c2Cl)c(OC)c1OC | / | 2.2 | 45.8* | -0.6 | -5.7
O=C(NC(=O)c1ccccc1)Nc1ccc(Cl)cn1 | 5.4 | -1.4 | 17.6 | -5.4 | -2.1
Cc1ccc(S(=O)(=O)NC(CN2CCOCC2)=NCCNS(=O)(=O)c2ccccc2)cc1 | -1.4 | -5.3 | 35.6* | 4.2 | -5.2
COc1ccc(-c2cc(N)n(S(=O)(=O)c3c(F)c(F)c(F)c(F)c3F)n2)cc1OC | 36.0 | -2.4 | 25.5* | 7.6 | -3.2
Cc1cccc(NCc2ccccc2O)c1C | 6.8 | -11.9 | 41.6* | 5.8 | -12.0
S=C(NCCCNC(=S)Nc1ccccc1)Nc1ccccc1 | 11.4 | 4.6 | 47.5* | 9.5 | -9.5
C=CCNc1nc(-c2sc(NC(=O)C(C)(C)C)nc2C)c(-n2cc(-c3ccccc3)nn2)s1 | / | / | 7.7 | / | /
SMILES | VLA-4 inh | PKA-R1A activ | NRP1-CendR mod | ATG4B inhibitor | PKA-R2B activ
CC(C)(C)N(NC(=O)Nc1ccc(Cl)cc1)C(=O)c1ccccc1 | 9.9 | -14.2 | 29.3* | -4.5 | -2.0
CCNc1nc2c(c(=O)n(C)c(=O)n2C)n1CCCc1ccccc1 | 17.7 | -13.9 | -15.8 | -1.0 | -6.8
COc1ccc(N2CCN(C(=O)c3ccc(NC(=O)C4=CSCCO4)cc3)CC2)cc1 | 14.8 | 3.5 | 35.5* | -1.1 | 5.5
NC(=O)Nc1ccc(Oc2c(F)c(F)c(F)c(F)c2F)cc1 | -3.0 | -20.8 | 39.7* | -0.5 | -5.0
c1cncc(-c2ccc3ncnc(NCc4ccc5c(c4)OCO5)c3c2)c1 | 7.8 | 0.0 | 15.7 | -8.8 | 1.6
CCOc1ccc(NS(=O)(=O)c2ccc(N)cc2)cc1 | 11.8 | -1.8 | 8.8 | -0.6 | -3.7
CCCCNC(=S)N1CCN(Cc2ccc3c(c2)OCO3)CC1 | -13.4 | 0.3 | -5.8 | -1.9 | -5.5
O=C(CSc1nnc(-c2cccnc2)o1)Nc1nccs1 | 2.2 | 4.6 | 0.6 | -1.2 | -5.0
S=C(NCc1ccccc1)NCc1ccc(CNC(=S)NCc2ccccc2)cc1 | -8.0 | -4.1 | -8.6 | 38.8 | -4.4
CCCCN1CC(=O)N2[C@H]3c4cc(Br)ccc4OC[C@@H]3[C@H](C(=O)OCC)[C@]2(C)C1=O | 16.1 | -10.7 | 0.6 | -2.4 | -10.3
O=C(NNc1ncnc2c1cnn2-c1ccc(F)cc1)c1ccco1 | -1.4 | -0.7 | 29.3* | -3.0 | 0.5
CN1CCN(CC(=O)c2ccccc2F)CC1 | -0.3 | 6.5 | 17.3* | -0.7 | -5.7
Cc1ccccc1CC(=O)Nc1ccc2c(c1)c(=O)n(C)n2-c1cccs1 | / | / | 26.6* | / | /
c1ccc2c(c1)CC(N1CCCCC1)c1ccccc1S2 (stereo not drawn) | -1.7 | -5.1 | 40.6* | -8.7 | -6.8
Cc1ccc2nc(SCc3nnc(-c4ccccc4Br)o3)[nH]c2c1 | -2.2 | -10.0 | 33.3* | 8.0 | -6.7
Cc1ccc(O)c(-c2cc(C(=O)Nc3ccc(S(=O)(=O)Nc4nc(C)cc(C)n4)cc3)[nH]n2)c1 | 18.6 | -3.4 | 28.9* | -10.6 | 6.1
NNC(=O)c1nnsc1-c1csnn1 | / | 0.1 | -3.1 | 1.8 | 8.0
CCCCn1c(NC(=O)c2ccco2)c(S(=O)(=O)c2ccc(C)cc2)c2nc3ccccc3nc21 | / | 2.0 | -160.4 | -3.2 | 9.1
NC(=O)COC(=O)c1cc(-c2ccco2)nc2ccccc12 | 0.9 | -12.5 | -38.1 | 22.1 | 2.5
COc1cc(NC(=O)CN(C)CCOc2ccccc2)c(C)cc1[N+](=O)[O-] | 6.5 | 4.1 | 14.8 | -3.0 | 8.2
Cc1c(CC(=O)O)c(=O)oc2c(C)c3occ(-c4ccccc4)c3cc12 | 0.0 | -1.2 | 45.2* | 0.3 | -9.1
C=CCNC(=O)c1c(CSc2ccccc2)noc1C(=O)NCc1ccccc1 | -5.9 | 3.1 | 3.6 | 11.9 | 4.6
COC(=O)C1C(=O)C2=C(CC1C)NC(C)=C(C(=O)OC(C)C)C2c1ccc(OC)c(O)c1 (stereo not drawn) | -4.7 | 20.0* | -9.7 | -9.4 | 12.3
CC(C)(C)c1ccc(S(=O)(=O)N2CCN(c3ncccn3)CC2)cc1 | 5.4 | -6.5 | 26.9* | 5.8 | -3.7
COc1cccc(NC(=O)CSc2ccc3nnc(CCNC(=O)c4ccccc4)n3n2)c1 | -12.6 | -8.6 | 19.8* | -10.8 | -18.1
Cc1nc(NC(=O)c2ccccc2)sc1C1(C)CC(c2c(Cl)cccc2Cl)=NO1 (stereo not drawn) | / | -4.9 | 7.0 | 37.0 | -4.7
CCCNC(=S)Nc1ccc(Nc2ccccc2)cc1 | 20.5 | -2.2 | 10.5 | -8.0 | -5.2
COc1ccc(NC(=O)CNCCC2=CCCCC2)cc1 | -4.0 | -11.2 | 1.0 | 1.0 | -5.2
